From ChEMBL document CHEMBL1157539, “Thousands of chemical starting points for antimalarial lead identification” (Nature, 2010)

Assays:
Format in all cases: functional
[1] = system: Plasmodium falciparum; assay: GSK_TCMDC: Inhibition of Plasmodium falciparum 3D7 in whole red blood cells, using parasite LDH activity as an index of growth. Test compounds present at 2uM
[2] = system: Plasmodium falciparum; assay: GSK_TCMDC: Inhibition of Plasmodium falciparum Dd2 in whole red blood cells, using parasite LDH activity as an index of growth. Test compounds present at 2uM
[3] = system: HepG2; assay: GSK_TCMDC: Percent inhibition of human HepG2 cell line. Test compounds present at 10uM.

SMILES	Inhibition [1] [%]	Inhibition [2] [%]	Inhibition [3] [%]
COc1ccc(NC(=O)[C@H](Cc2ccccc2)Nc2cc(C)nc(NCCc3ccccc3)n2)cc1.O=C(O)C(F)(F)F	98	83	6
O=C(Nc1ccc2oc(-c3ccc(Cl)cc3Cl)nc2c1)c1ccc([N+](=O)[O-])o1	95	78	39
Cc1ccc(C(c2nnnn2C2CCCC2)N(Cc2ccco2)Cc2ccccc2Cl)cc1 (configuration not stated)	85	78	8
CC(=O)c1ccc(-c2ccc(C(=O)NCCCCN3CCC(c4ccc5c(c4OCC(N)=O)CCCC5)CC3)cc2)s1	90	4	26
Nc1nccc2ccc(-c3ccnc(NCc4cccnc4)n3)cc12	100	95	11
CN(C)CC1CCCN1Cc1ccccc1-c1cnn(C)c(=O)c1Oc1cccc(C#N)c1.O=C(O)C(F)(F)F (configuration not stated)	92	15	26
N#Cc1ccc(-c2cnc3ccc(NCc4ccc(S(N)(=O)=O)cc4)nn23)cc1	98	100	7
COc1ccc(S(=O)(=O)N2CCOCC2)cc1NC(=O)c1cc2ccccc2o1	93	0	8
O=C(NCCCCN1CCC(c2ccc3c(c2OCC2CC2)CCCC3)CC1)c1ccc(NC(=O)c2ccc(Cl)cc2)cc1	100	93	23
N#Cc1ccc(N(CCOC(=O)c2ccccc2)Cc2ccccc2C(F)(F)F)cc1C(F)(F)F	92	67	6
Clc1ccc(CNC2CCN(CC3CCCCC3)CC2)cc1.O=C(O)C(F)(F)F	92	15	12
COc1ccc2nc(/N=C3\NC(c4ccccn4)(c4ccccn4)C(=O)N3C)[nH]c2c1	99	98	65
Br.CCCN(CCCCCCN(CCC)CCc1ccc(O)c(O)c1)CCc1ccc(O)cc1	90	5	0
O=C(NCCc1ccccc1)c1cc(-c2cccnc2)cnc1NCC1CC1	93	35	3
CCN(CCCN1CCCCC1)c1nccc(Nc2ccc(Cl)cc2)n1	89	63	19
Cc1cccc(C(=O)NCCCN2CCC(NC(=O)/C=C/c3ccc(Cl)c(Cl)c3)CC2)c1.O=C(O)C(F)(F)F	98	23	39
O=C(c1cc(C(=O)Nc2ccccc2)c(=O)n(-c2ccccc2)c1)c1cc(Cl)ccc1O	100	95	9
CNCCNCc1cccc(-c2ccc(-c3nc4cc(C(F)(F)F)ccc4[nH]3)cc2)c1.O=C(O)C(F)(F)F	100	92	21
OC(CNc1ccnc(Nc2cccc(Cl)c2)n1)c1ccc(C(F)(F)F)cc1 (configuration not stated)	100	61	13
O=c1cc(NCCCNCc2cccc3c2OC(F)(F)O3)[nH]c2ccccc12	88	15	4
O=C(NCCN1CCCCC1)N1CCCN(c2ncnc3cc(-c4ccccc4)sc23)CC1.O=C(O)C(F)(F)F	89	80	2
COc1ccc(Br)cc1/C=C/C(=O)Nc1cccc(C2CCN(C)CC2)c1.O=CO	95	37	44
Cc1nc2ccc(-c3ccc(OC(F)(F)F)cc3)cc2c(O)c1C#N	98	97	0
CCOc1ccc2c(=NN=Cc3ccccn3)cc(C)[nH]c2c1	98	1	19
CC(C)N1CCC(NC(=O)N2CCCN(c3ncnc4cc(-c5ccccc5)sc34)CC2)CC1.O=C(O)C(F)(F)F	87	11	31
O=C(Cc1cccnc1)Nc1cccc(-c2cccc(-c3nc4cc(C(F)(F)F)ccc4[nH]3)c2)c1	99	38	42
O=S(=O)(Nc1cccc(CCN2CCC(N3CCCCC3)CC2)c1)c1ccc(Cl)cc1	94	23	18
Cc1n[nH]c2ccc(-c3cc(OC[C@@H](N)Cc4ccccc4)cnc3-c3cc4ccccc4s3)cc12.O=C(O)C(F)(F)F	99	68	41
C[C@@H](N)C#Cc1cc2c(Nc3ccc(OCc4cccc(F)c4)c(Cl)c3)ncnc2s1.O=CO	89	23	17
